PubChem BioAssay (NCI)
The panel holds about 83,000 compounds, 20% with a hit somewhere; the sample as a whole holds those more often.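 Cell lines were cultured in 96-well plates, exposed to a single compound concentration, and assessed for percent growth 48 hours later.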 Calls of active or inactive are those of the source. Rule for the calls: active = growth percent below 10; inactive = the rest.

Assays:
Experiment in all cases: NCI-60 one-dose screen, 48 h (100 = growth as untreated, 0 = no growth, -100 = all killed)
Details in all cases: 10 µM unless noted
[1] = test system: HCT-15 colon
[2] = test system: HT29 colon
[3] = test system: SNB-75 CNS
[4] = test system: SNB-19 CNS
[5] = test system: U251 CNS
[6] = test system: PC-3 prostate
[7] = test system: SK-MEL-5 melanoma
[8] = test system: UACC-62 melanoma
[9] = test system: LOX IMVI melanoma
[10] = test system: SK-MEL-28 melanoma
[11] = test system: EKVX NSCLC
[12] = test system: SN12C renal
[13] = test system: UO-31 renal
[14] = test system: TK-10 renal
[15] = test system: ACHN renal
[16] = test system: CAKI-1 renal
[17] = test system: A498 renal
[18] = test system: CCRF-CEM leukemia
[19] = test system: MOLT-4 leukemia

Measured: growth

Cn1cnc2c(F)c(Nc3ccc(Br)cc3F)c(C(=O)NOCCO)cc21
active: [2] 6.34% | [8] -8.58% | [10] -3.38% | [17] -28.4%
inactive: [1] 62% | [3] 86.1% | [4] 51.3% | [5] 51.5% | [6] 93% | [7] 45.5% | [9] 29.6% | [11] 54% | [12] 56.2% | [13] 48.8% | [14] 50.5% | [15] 57.6% | [16] 45.9% | [18] 73.8% | [19] 72.9%

Cc1ccc(N)cc1CN1C(=O)c2ccccc2C1=O
inactive: [1] 101% | [2] 85.5% | [3] 87% | [4] 102% | [5] 102% | [6] 90.1% | [7] 103% | [8] 103% | [9] 101% | [10] 110% | [11] 105% | [12] 103% | [13] 70.1% | [14] 88.3% | [15] 106% | [16] 105% | [17] 96.5% | [18] 92.4% | [19] 94.9%

Cc1nn(-c2ccccc2)c2c1N=c1s/c(=C\c3cn(-c4ccccc4)nc3-c3ccc(Cl)cc3)c(=O)n1C(C)N2 (stereo unspecified)
inactive: [1] 85.8% | [2] 94.3% | [3] 86.4% | [4] 98.9% | [5] 85.2% | [6] 82.4% | [7] 85% | [8] 106% | [9] 87.6% | [10] 118% | [11] 84.8% | [12] 91.5% | [13] 70.1% | [14] 152% | [15] 83.7% | [16] 83.6% | [17] 123% | [18] 110% | [19] 95.3%

C[C@@H](Nc1cc(F)cc(F)c1)c1cc(C(=O)N(C)C)cc2c(=O)cc(N3CCOCC3)oc12
active: [3] -8.61% | [17] -38.1%
inactive: [1] 84% | [2] 23.9% | [4] 64.1% | [5] 61.4% | [6] 29% | [7] 73.2% | [8] 11.3% | [9] 48.2% | [10] 46.3% | [11] 68.2% | [12] 52.1% | [13] 24.2% | [14] 32.8% | [15] 49.9% | [16] 33.6% | [18] 70.3% | [19] 25.3%

O=C(Cc1ccc(/C=C/C(=O)c2ncc[nH]2)cc1)Nc1ccc(Br)cc1
active: [1] -5.46% | [2] -21% | [4] 8.45% | [5] -63.5% | [9] -65% | [12] 9.91% | [13] -40% | [15] 2.05% | [18] 6.63% | [19] 2.86%
inactive: [3] 40.5% | [6] 17% | [7] 54.8% | [8] 31% | [10] 73.4% | [11] 38.6% | [14] 75.5% | [16] 32.5% | [17] 73.5%

COCCOc1cnc2ccn([C@H](C)c3nnc4c(F)cc(-c5cnn(C)c5)cn34)c(=O)c2c1
inactive: [1] 95.5% | [2] 104% | [3] 93.2% | [4] 73.9% | [5] 92.2% | [6] 78.7% | [7] 47.5% | [8] 20.7% | [9] 61.5% | [10] 44% | [11] 96% | [12] 86.3% | [13] 60% | [14] 105% | [15] 80.3% | [16] 65.2% | [17] 35.9% | [18] 70.6% | [19] 78.7%

C=CC(=O)N1CCC[C@@H](n2nc(-c3ccc(Oc4ccccc4)cc3)c3c(N)ncnc32)C1
inactive: [1] 72.6% | [2] 30.1% | [3] 19.6% | [4] 49.8% | [5] 48.1% | [6] 57.2% | [7] 56.1% | [8] 20.6% | [9] 24.3% | [10] 79.2% | [11] 52.8% | [12] 27.2% | [15] 23.5% | [16] 32.9% | [18] 54.8% | [19] 25.3%
active: [13] 6.16% | [14] -8.56% | [17] -17.1%

Cc1cc(Nc2nc(N[C@@H](C)c3ncc(F)cn3)ncc2Cl)n[nH]1
active: [17] -2.39%
inactive: [1] 58.4% | [2] 39.1% | [3] 88.3% | [4] 80.9% | [5] 52.7% | [6] 81.8% | [7] 95.9% | [8] 65% | [9] 37.9% | [10] 87.8% | [11] 99.6% | [12] 77.6% | [13] 51% | [14] 82.8% | [15] 63.4% | [16] 70.1% | [18] 76.6% | [19] 62.3%

C/C(=C(/c1ccc(Cl)cc1)c1ccc(OCCN2CCCCC2)cc1)c1ccccc1
active: [2] 3.98%
inactive: [1] 24.8% | [3] 90.7% | [4] 86.7% | [5] 66.5% | [6] 66.8% | [7] 62% | [8] 64.9% | [9] 59.9% | [10] 91.5% | [11] 70.7% | [12] 77% | [13] 59.7% | [14] 94.1% | [15] 103% | [16] 89.4% | [17] 80.3% | [19] 83.4%

Cc1cc(C)n(CC(=O)Nc2ccc(-c3nc4ccccc4s3)cc2)n1
inactive: [1] 105% | [2] 108% | [3] 101% | [4] 99.8% | [5] 89.7% | [6] 86.8% | [7] 96.4% | [8] 95.3% | [9] 97.7% | [10] 109% | [11] 108% | [12] 102% | [13] 83.8% | [14] 106% | [15] 114% | [16] 102% | [17] 94.6% | [18] 98.5% | [19] 84%

Cc1cc(Oc2ccccc2)ccc1Nc1ncnc2ccc(-c3cnc(Cl)c(NS(C)(=O)=O)c3)cc12
inactive: [1] 21.6% | [2] 15.8% | [4] 32.4% | [5] 29.4% | [6] 25.3% | [8] 10.5% | [11] 21.3% | [12] 35.6% | [15] 30.4%
active: [3] 0.0921% | [7] -25.3% | [9] -3.68% | [10] 7.7% | [13] 3.47% | [14] 4.28% | [16] 2.11% | [17] -30.8% | [19] -0.671%

Cc1cnc(NC(=O)Nc2cc(Br)c(C)cc2OC[C@@H]2CNCCO2)cn1
active: [1] 6.54% | [2] -6.22% | [7] -92.2% | [9] -78% | [10] -88.7% | [13] -12.3% | [15] 3.08% | [16] 1.9% | [18] 4.56% | [19] 2.6%
inactive: [3] 26.5% | [4] 39.7% | [5] 11.7% | [6] 39.7% | [8] 12.2% | [11] 25.9% | [12] 39.5% | [14] 28.8% | [17] 18.1%

Cc1ccc(-[n+]2c3cc(N)c(C)cc3nc3cc(C)c(Nc4ccccc4)cc32)cc1
active: [1] -69.8% | [2] -73.9% | [3] -68.5% | [4] -82.3% | [5] -75.1% | [6] -29.1% | [7] -100% | [8] -73.5% | [9] -100% | [10] -69.6% | [11] -22.6% | [12] -70.6% | [13] -86.8% | [14] -18.4% | [15] -92% | [16] -42.2% | [17] -84.5% | [18] 1.93% | [19] -2.02%

CCOc1ccc(N=C(C)Nc2ccc(OCC)cc2)cc1
inactive: [1] 92.1% | [2] 109% | [3] 80.5% | [4] 99.2% | [5] 108% | [6] 93.2% | [7] 109% | [8] 104% | [9] 102% | [10] 113% | [11] 109% | [12] 102% | [13] 82.3% | [14] 108% | [15] 99.5% | [16] 122% | [17] 100% | [18] 88% | [19] 93.8%

COc1cc2c(Oc3ccc(NC(=O)C4(C(=O)Nc5ccc(F)cc5)CC4)cc3F)ccnc2cc1OCCCN1CCOCC1
active: [1] -26% | [2] -59.2% | [3] -96.9% | [5] -57.8% | [6] 7.39% | [7] -96.1% | [8] -67.8% | [9] -89.5% | [10] -78.2% | [13] -74.4% | [14] -5.46% | [15] -4.14% | [16] -69% | [17] -92.4% | [18] -3.58% | [19] -9.06%
inactive: [4] 10.6% | [11] 25.9% | [12] 14.5%

COc1cc2c(cc1O)c(=O)n(CCN(C)C)c1c3cc4c(cc3ncc21)OCO4
active: [1] 2.84% | [2] 8.08% | [3] -37.2% | [4] -0.441% | [5] -49% | [6] -9.82% | [7] -50.9% | [8] -54.2% | [9] -56.3% | [10] -7.55% | [11] 9.22% | [12] -5.86% | [13] -46.8% | [14] -45.5% | [15] -61.8% | [16] -10.2% | [17] -59.8% | [19] -15.9%
